A short description of assay [1]: antimalarial activity against Dd2 strain (AID 2302;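 active means growth inhibition above 50% at the single 2 µM test dose, taken to imply half-maximal potency below 2 µM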;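 further: 0% = DMSO untreated growth and 100% = chloroquine plus artemisinin killed control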). Particulars: P. falciparum Dd2 in RBCs, LDH growth readout, 72 h; at 2 µM; active compounds read high.
The nature of assay [2]: HepG2 cytotoxicity, primary screen, cytotoxicity control for P. falciparum antimalarial project, cell-based, ATP luminescence (AID 2303;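 active means inhibition above 50%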;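 further: 0% = DMSO wells and 100% = digitonin-killed cells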). Particulars: HepG2 viability, 24-48 h, at 10 µM, active compounds read high.
Assay [3] addresses L-lactate dehydrogenase (Plasmodium falciparum (isolate CDC / Honduras)) (UniProt Q27743). Briefly: PfLDH activity inhibition – cell lysate, 3D7 strain, counter-screen for P. falciparum growth inhibition project (AID 2304).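 Further: 0% = vehicle and 100% = reference inhibitor.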 Particulars: P. falciparum 3D7 crude extract, LDH APAD/NBT absorbance; at 2 µM; active compounds read high. On the technique in general: The purpose of a counterscreen is to sort out artefacts and off-target activity.

The nature of assay [4]: inhibition of 3D7 malaria parasite growth – strain 3D7 (AID 2306).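 Further: 0% = DMSO wells and 100% = chloroquine plus artemisinin control wells.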 The conditions noted are these: P. falciparum 3D7 erythrocytic growth, LDH absorbance, 72 h; at 2 µM; active compounds read high.
The target in assay [5] is Calcium-dependent protein kinase 1 (Plasmodium falciparum (isolate 3D7)) (UniProt P62344). Description: PfCDPK1 kinase inhibitors, biochemical, TCAMS library (AID 1159585; cut-off not given, nearly all actives have IC50 up to about 0.98 µM;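 further: inhibitors leave more ATP so luminescence rises with inhibition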). Particulars: recombinant PfCDPK1, Kinase-Glo ATP depletion luminescence. For orientation: In Kinase-Glo more light means more ATP remaining.
Calcium-dependent protein kinase 1 (Plasmodium falciparum (isolate 3D7)), sequence (P62344 whole entry, looked up): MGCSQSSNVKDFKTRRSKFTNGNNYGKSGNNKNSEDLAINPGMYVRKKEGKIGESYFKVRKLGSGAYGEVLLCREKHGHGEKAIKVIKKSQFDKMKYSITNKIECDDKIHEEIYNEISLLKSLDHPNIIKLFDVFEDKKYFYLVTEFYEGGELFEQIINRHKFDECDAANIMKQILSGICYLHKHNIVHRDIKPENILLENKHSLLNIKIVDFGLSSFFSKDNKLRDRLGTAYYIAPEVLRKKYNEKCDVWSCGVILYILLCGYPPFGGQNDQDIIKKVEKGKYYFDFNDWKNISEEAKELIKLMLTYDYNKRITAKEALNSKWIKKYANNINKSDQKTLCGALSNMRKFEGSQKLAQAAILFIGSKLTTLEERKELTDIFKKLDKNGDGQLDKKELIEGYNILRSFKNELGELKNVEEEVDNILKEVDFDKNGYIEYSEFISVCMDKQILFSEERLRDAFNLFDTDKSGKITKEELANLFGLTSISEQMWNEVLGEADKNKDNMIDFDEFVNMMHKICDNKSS
The target of assay [6] is Plasmodium falciparum protein kinase 6 (PK6, PF3D7_1337100) (UniProt Q8IDW1). Description: PfPK6 kinase inhibitors, biochemical, TCAMS library (AID 1159586). Particulars: recombinant PfPK6, Kinase-Glo ATP depletion luminescence.
Plasmodium falciparum protein kinase 6 (PK6, PF3D7_1337100), sequence (Q8IDW1 1-305): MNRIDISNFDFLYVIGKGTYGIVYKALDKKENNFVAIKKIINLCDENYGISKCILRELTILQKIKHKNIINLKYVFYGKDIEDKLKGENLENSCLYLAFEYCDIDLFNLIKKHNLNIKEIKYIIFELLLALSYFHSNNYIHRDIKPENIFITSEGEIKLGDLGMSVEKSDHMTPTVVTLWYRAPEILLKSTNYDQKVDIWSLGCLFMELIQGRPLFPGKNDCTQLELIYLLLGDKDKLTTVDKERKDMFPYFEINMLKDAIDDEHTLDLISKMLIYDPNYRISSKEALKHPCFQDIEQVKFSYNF
Assay [7] addresses Protein kinase 7 (PK7), Plasmodium falciparum 3D7 (PF3D7_0213400) (UniProt Q7YTF7). Briefly: inhibition of Plasmodium PK7 catalytic activity – biochemical, TCAMS antimalarial set, Kinase-Glo luminescence (AID 1159587). Particulars: recombinant PfPK7, Kinase-Glo ATP depletion luminescence.
Assay [8] addresses Calcium-dependent protein kinase 4 (Plasmodium falciparum (isolate 3D7)) (UniProt Q8IBS5). Description: PfCDPK4 kinase inhibitors, biochemical, TCAMS library (AID 1159588; cut-off not given, nearly all actives have IC50 up to about 0.91 µM). The conditions noted are these: recombinant PfCDPK4, Kinase-Glo ATP depletion luminescence.

A number with no mark means an inactive call. For part of these data: Potency and affinity values are given separately. Active and inactive are the calls of the source. Unless noted, how the calls were made is not given here.

Calcium-dependent protein kinase 4 (Plasmodium falciparum (isolate 3D7)), sequence (Q8IBS5 whole entry, looked up): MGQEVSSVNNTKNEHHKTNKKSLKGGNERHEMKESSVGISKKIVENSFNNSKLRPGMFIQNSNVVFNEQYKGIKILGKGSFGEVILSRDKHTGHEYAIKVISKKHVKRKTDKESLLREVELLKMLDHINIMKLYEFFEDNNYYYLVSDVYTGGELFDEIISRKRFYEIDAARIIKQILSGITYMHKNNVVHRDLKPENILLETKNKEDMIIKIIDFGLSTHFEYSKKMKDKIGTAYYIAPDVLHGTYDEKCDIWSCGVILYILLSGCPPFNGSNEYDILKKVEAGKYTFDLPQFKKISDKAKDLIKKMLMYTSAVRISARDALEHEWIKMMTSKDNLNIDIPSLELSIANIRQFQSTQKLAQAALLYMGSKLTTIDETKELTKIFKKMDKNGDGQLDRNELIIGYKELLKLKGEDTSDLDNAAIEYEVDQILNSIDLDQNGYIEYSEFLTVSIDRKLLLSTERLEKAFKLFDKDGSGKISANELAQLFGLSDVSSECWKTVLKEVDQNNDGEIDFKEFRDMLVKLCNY
Protein kinase 7 (PK7), Plasmodium falciparum 3D7 (PF3D7_0213400), sequence (Q7YTF7 1-343): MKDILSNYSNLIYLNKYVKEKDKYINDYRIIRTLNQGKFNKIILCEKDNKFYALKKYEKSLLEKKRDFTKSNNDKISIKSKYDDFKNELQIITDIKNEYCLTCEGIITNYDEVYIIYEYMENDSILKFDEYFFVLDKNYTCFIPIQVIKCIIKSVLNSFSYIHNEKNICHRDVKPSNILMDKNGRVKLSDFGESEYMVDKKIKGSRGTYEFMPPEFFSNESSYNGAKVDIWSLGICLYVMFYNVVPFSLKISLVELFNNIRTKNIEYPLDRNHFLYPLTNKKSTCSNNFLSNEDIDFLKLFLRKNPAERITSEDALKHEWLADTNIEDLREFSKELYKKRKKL
L-lactate dehydrogenase (Plasmodium falciparum (isolate CDC / Honduras)), sequence (Q27743 whole entry, looked up): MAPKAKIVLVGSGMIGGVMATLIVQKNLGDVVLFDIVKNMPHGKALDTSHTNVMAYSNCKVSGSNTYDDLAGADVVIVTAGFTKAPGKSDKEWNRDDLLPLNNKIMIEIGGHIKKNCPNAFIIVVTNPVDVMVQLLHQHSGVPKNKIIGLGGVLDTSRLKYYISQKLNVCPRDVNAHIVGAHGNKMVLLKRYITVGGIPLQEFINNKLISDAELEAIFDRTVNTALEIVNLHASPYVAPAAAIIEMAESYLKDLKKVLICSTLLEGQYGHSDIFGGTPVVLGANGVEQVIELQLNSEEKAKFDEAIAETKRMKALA

For orientation: inhibition means the change of the read-out against control, counted positive when it falls. `CC=Cc1cc(Cc2cnc(N)nc2N)cc(CCC)c1OC`: the growth inhibition in assay [1] is 1%; in assay [4], 97% (active). Moreover, the inhibition was 16% in assay [2] and 5% in assay [3]. Also, the outcome in assay [5], in assay [6], in assay [7] and in assay [8] was inactive.
As for `CCN(CC)S(=O)(=O)c1ccc(C=CC(=O)Nc2cc(Cl)ccc2N2CCOCC2)cc1`, the growth inhibition is 65% (active) in assay [1] and 90% (active) in assay [4]. The inhibition in assay [2] is 3%; in assay [3] it was 4%. The outcome in assay [5], in assay [6], in assay [7] and in assay [8] was inactive.
On to `CCc1nc(N)nc(N)c1-c1ccccc1`, for which the results for the growth inhibition in assay [1] and in assay [4] were 1% and 92% (active), respectively. The inhibition in assay [2] is 53% (active); in assay [3], -2%. Besides, the outcome in assay [5], in assay [6], in assay [7] and in assay [8] was inactive.
On to `O=C(NC1CCN(Cc2ccccc2)CC1)c1ccc(-c2nc3cc(Cl)c(Cl)cc3[nH]2)c(F)c1`, for which the growth inhibition is 83% (active) in assay [1] and 101% (active) in assay [4]. For the same molecule, the inhibition in assay [2] was 4%; in assay [3], -2%. For the same molecule, the outcome in assay [5], in assay [6], in assay [7] and in assay [8] was inactive.
On to `COc1cc(Cc2cnc(N)nc2N)cc(OCCNC(=O)OCc2ccccc2)c1OC`, for which the growth inhibition was -3% in assay [1] and 93% (active) in assay [4]. Moreover, the results for the inhibition in assay [2] and in assay [3] were 6% and 4%, respectively. Also, the result in assay [5], in assay [6], in assay [7] and in assay [8] was inactive.
Turning to `O=C(NC(=O)c1ccccc1O)c1ccccc1O`, the values for the growth inhibition in assay [1] and in assay [4] were 79% (active) and 97% (active), respectively. Also, the inhibition in assay [2] is -5%; in assay [3], -2%. Besides, the outcome in assay [5], in assay [6], in assay [7] and in assay [8] was inactive.
Consider `COc1ccccc1Nc1nc(NC2CCN(C)CC2)cc(-c2cccc(C(F)(F)F)c2)n1`, for which the growth inhibition in assay [1] is 71% (active); in assay [4], 95% (active). Further, the figures for the inhibition in assay [2] and in assay [3] were 100% (active) and -10%, respectively. In addition, the outcome in assay [5], in assay [6], in assay [7] and in assay [8] was inactive.
In the case of `Cc1nc(N)nc(N)c1OCCCCCCOc1ccccc1`, the values for the growth inhibition in assay [1] and in assay [4] were -3% and 95% (active), respectively. The inhibition in assay [2] is 59% (active); in assay [3], -2%. Also, the outcome in assay [5], in assay [6], in assay [7] and in assay [8] was inactive.
On to `CC(C)N1CCC(NCc2ccc(-c3ccc(Cl)cc3)cc2)CC1`, for which the growth inhibition in assay [1] is 48%; in assay [4], 99% (active). Also, the values for the inhibition in assay [2] and in assay [3] were 50% (active) and -3%, respectively. For the same molecule, the outcome in assay [5], in assay [6], in assay [7] and in assay [8] was inactive.
`CSC1=NC(=Nc2c(C)cccc2C)C2(CCCCC2)N1c1ccccc1Cl`: the results for the growth inhibition in assay [1] and in assay [4] were 57% (active) and 95% (active), respectively. Also, the results for the inhibition in assay [2] and in assay [3] were 22% and -6%, respectively. Moreover, the outcome in assay [5], in assay [6], in assay [7] and in assay [8] was inactive.
For `Cc1ccc(NC(=O)c2nc(N3CCN(c4ccncc4)CC3)ccc2Cl)cc1F`, the figures for the growth inhibition in assay [1] and in assay [4] were 57% (active) and 100% (active), respectively. The inhibition was 51% (active) in assay [2] and -5% in assay [3]. Moreover, the outcome in assay [5], in assay [6], in assay [7] and in assay [8] was inactive.
As to `O=C(Cc1cccc(Cl)c1)Nc1ccc(N2CCC(NCc3ccc4ncccc4c3)CC2)cc1`, the growth inhibition was 8% in assay [1] and 81% (active) in assay [4]. For the same molecule, the inhibition in assay [2] is 10%; in assay [3] it was -1%. In addition, the result in assay [5], in assay [6], in assay [7] and in assay [8] was inactive.
Regarding `Cc1cc(OCCCN2CCC(NS(=O)(=O)c3cccc(Br)c3)C2)c2ccccc2n1` (stereo not drawn), the growth inhibition in assay [1] is 40%; in assay [4] it was 86% (active). The inhibition in assay [2] was 13%; in assay [3] it was 3%. In addition, the outcome in assay [5], in assay [6], in assay [7] and in assay [8] was inactive.
For the molecule `COc1ccc2nccc([C@@H](O)CN3CCC(NC(=O)C(c4cc5ccccc5o4)N4CCN(c5ccccc5OC)CC4)CC3)c2c1` (stereo partly drawn), the growth inhibition is 83% (active) in assay [1] and 99% (active) in assay [4]. Besides, the inhibition is 14% in assay [2] and -5% in assay [3]. Also, the outcome in assay [5], in assay [6], in assay [7] and in assay [8] was inactive.
Regarding `Cc1cccn2c(=O)c3cc(C(=O)NC(C)c4ccccc4)c(=N)n(CCc4ccccc4)c3nc12` (stereo not drawn), the growth inhibition in assay [1] is 82% (active); in assay [4] it was 101% (active). Further, the inhibition in assay [2] was 5%; in assay [3] it was -3%. Besides, the result in assay [5], in assay [6], in assay [7] and in assay [8] was inactive.
In the case of `Oc1ccc(Nc2nc(NCc3ccco3)c3ccccc3n2)cc1`, the growth inhibition was 78% (active) in assay [1] and 101% (active) in assay [4]. The figures for the inhibition in assay [2] and in assay [3] were 7% and -3%, respectively. The result in assay [5], in assay [6], in assay [7] and in assay [8] was inactive.
`CC1(C)N=C(N)N=C(N)N1OCc1cc(Cl)c(CON2C(N)=NC(N)=NC2(C)C)cc1Cl`: the growth inhibition in assay [1] is 77% (active); in assay [4] it was 94% (active). Besides, the inhibition in assay [2] was 21%; in assay [3], 3%. Besides, the result in assay [5], in assay [6], in assay [7] and in assay [8] was inactive.
`Cc1[nH]c(C)c(-c2cccc(-c3ccc(OC(F)(F)F)cc3)c2)c(=O)c1Br`: the growth inhibition in assay [1] is 96% (active); in assay [4], 97% (active). The inhibition is 45% in assay [2] and 0% in assay [3]. Moreover, the result in assay [5], in assay [6], in assay [7] and in assay [8] was inactive.
Regarding `CCOc1cc(C(=O)NC2CCN(Cc3ccccc3)CC2)ccc1-c1nc2cc(Cl)c(Cl)cc2[nH]1`, the growth inhibition was 99% (active) in assay [1] and 101% (active) in assay [4]. In addition, the inhibition in assay [2] is 24%; in assay [3], 2%. Besides, the outcome in assay [5], in assay [6], in assay [7] and in assay [8] was inactive.
Consider `O=C(Nc1ccc(F)c(Cl)c1)NC1CCN(c2ccnc3cc(Cl)ccc23)C1` (stereo not drawn), for which the growth inhibition is 74% (active) in assay [1] and 101% (active) in assay [4]. Further, the inhibition is 37% in assay [2] and -3% in assay [3]. Besides, the result in assay [5], in assay [6], in assay [7] and in assay [8] was inactive.
For `c1cc(CNCc2ccc3c(c2)OCO3)cc(-c2cccc(CNc3ccc4ncccc4c3)c2)c1`, the growth inhibition in assay [1] is 27%; in assay [4] it was 98% (active). Besides, the values for the inhibition in assay [2] and in assay [3] were 18% and -4%, respectively. For the same molecule, the result in assay [5], in assay [6], in assay [7] and in assay [8] was inactive.

Source of the values: PubChem BioAssay.
